± gives the standard deviation of the averaged measurements. In all, about 25,000 sequences were measured (“ln(normalized median fluorescence intensity)”: median about 8.6, highest 2% from about 10 on). The sample as a whole holds a higher share of the highest values than the screen did.

This assay has as its system PfAP2-EXP AP2 domain (GST-tagged). Put plainly: gcPBM binding intensity (ln(normalized median fluorescence intensity)); higher = stronger DNA binding. An outline of the steps:
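Binding intensity is the highest Masliner-normalised natural-log median intensity over replicate spots in either probe orientation. To obtain it, GST-tagged P. falciparum DNA-binding domains made in E. coli were incubated for 1 h on an Agilent 4 × 180k array of primer-extended double-stranded 36-bp intergenic genomic probes plus negative controls. Detection used Alexa488 anti-GST antibody with scanning at 488 nm.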
Take “TTTTTAATTTACTGTCATAGGTACCTTAACTTATCA [CACACA_negctrl_site1664]”: the “gcPBM binding intensity (ln)” value came out at 8.72 ± 0.49.
On to “TATAATAATAATTATACATGCATGAATATTTATATG [TGCATGCA_site811]”, for which the “gcPBM binding intensity (ln)” value was determined as 8.86 ± 0.16.
In the case of “ATTTAAAAAAGAAAGGTGCATTTCAATAATGTAAAA [GTGCAC_site9585]”, the “gcPBM binding intensity (ln)” value is 8.62 ± 0.15.
Consider “ATATATATATATAACACACGCAAAAAAATTAAATAA [CACACA_site1400]”, for which the “gcPBM binding intensity (ln)” value worked out at 9.96 ± 0.11.
To “ATTTAAAAAATATATTGTACATATTTTATTATGTTT [XGTACX_site2984]” belongs 8.29 ± 0.35; to “CACACCCACAAAAACACACACAAAGGTGTTCTTATA [CACACA_site1293]”, 9.43 ± 0.64.
To “GTACCTATTTCATACACACACACACGCAAACAAACA [CACACA_site6590]” belongs 9.01 ± 0.34; to “ATTTATGTTATTGTATGTACACAATATAATGTTATT [XGTACX_site5657]”, 8.56 ± 0.32.
To “GGTATATATTTATAATGTACATATTCATATATATAA [XGTACX_site3291]” belongs 8.45 ± 0.39; to “AATTGAAAAGAATGAAGTACACATTTGATGATACAT [XGTACX_site5182]”, 8.62 ± 0.33; to “AACAAGAAAAAAAAAAAAAAAAAAAAAAAATATTTT [XGTACX_negctrl_site428]”, 8.13 ± 0.3.
On to “TGTATAAATATAATCACACATATATATATATATATA [CACACA_site4365]”, for which the “gcPBM binding intensity (ln)” value was 10.3 ± 0.73.
To “CAACATTTGAAACACACACACATACAAACAAACAAA [CACACA_site3306]” belongs 8.89 ± 0.47; to “ATAAAAAAATATAAATGTACATATATATATATATAT [XGTACX_site5620]”, 10.2 ± 0.2; to “AAAAAAAAAAGAAACACACACATATATATATATAAT [CACACA_site5052]”, 8.61 ± 0.52.
For the sequence “AATAAATAAATAAGTACACACATATAAATATAAATA [CACACA_site6271]”, the “gcPBM binding intensity (ln)” value was found to be 8.69 ± 0.27.
To “TTATGTTCTTTAAAACCACACACCCCCCAACCCCCC [CACACA_site8742]” belongs 10.9 ± 0.29; to “TATATATATATATATTGTACATATTGTATATATTGT [XGTACX_site3212]”, 9.98 ± 0.21; to “TGGGTCTCTAACTGGTGTACTATTTACATATTATAC [XGTACX_site8593]”, 8.75 ± 0.37.
To “AATATTTAAGTACTGGTGCGTGTATATAATGATTAA [GTGCAC_site9633]” belongs 8.665 ± 0.078.
To “AAATCAAACTTTGGTGTGCACAAATATATACATATA [GTGCAC_site9986]” belongs 9.1 ± 0.29.
Turning to “TATAAAATTACATTTTGTCATTTATTTTTTCCCACT [TGCATGCA_negctrl_site110]”, the “gcPBM binding intensity (ln)” value was found to be 8.28 ± 0.45.
To “TTATATAAAACATTAACACACAAAGAAAAAAAATTA [CACACA_site1793]” belongs 8.57 ± 0.47; to “AAAAAAAAAAAAAACACACACATATAATATATTTAA [CACACA_site1337]”, 8.35 ± 0.38; to “ATTACAAATATAATATGTACTTAAATATAATTAAAA [XGTACX_site7038]”, 8.17 ± 0.34.
Turning to “AATAATATCATTTAGACACACACTCTTACAATATGT [CACACA_site8832]”, the “gcPBM binding intensity (ln)” value worked out at 8.61 ± 0.45.
To “AATTTATATGTTTTGTGTACACAATTTATTAAATTA [XGTACX_site6448]” belongs 9.03 ± 0.29.
As to “CGAACAAACAAATAAACACACAAAAAAAGATATATA [CACACA_site6944]”, the “gcPBM binding intensity (ln)” value was determined as 8.72 ± 0.57.
For the sequence “CCTACAATTCGTAATACACACACATATATATATATA [CACACA_site9251]”, the “gcPBM binding intensity (ln)” value was found to be 10.2 ± 0.16.
As for “GCTCAATGTTTTACATGTACATATATATATATATAT [XGTACX_site8210]”, the “gcPBM binding intensity (ln)” value was determined as 10.2 ± 0.33.
To “TATATACATATATATACACACATATATATATTTTAT [CACACA_site3788]” belongs 8.26 ± 0.4.
To “CATACACATATATATTGTACACATATATGTATGTAT [XGTACX_site4030]” belongs 8.45 ± 0.28; to “TATTTATATAGACACACACACATATATTTATATTTT [CACACA_site7240]”, 8.52 ± 0.45.
Turning to “TAACAAAACATAGATTGTACATATTATAAATGTATA [XGTACX_site1543]”, the “gcPBM binding intensity (ln)” value turned out to be 8.46 ± 0.38.
As to “TAATTTTAAATATCTTCACACATTATATTTTTATAT [CACACA_site5411]”, the “gcPBM binding intensity (ln)” value turned out to be 8.34 ± 0.42.
Consider “TAATTTTTTTTTTTTTTTTTTTTTTTTTTTTTCCTT [CACACA_negctrl_site1095]”, for which the “gcPBM binding intensity (ln)” value was 7.8 ± 0.61.
To “CAAGAAAATTGACACACACACATATTTATATTTATA [CACACA_site7766]” belongs 8.36 ± 0.48; to “AATATGTCTATATTTTTTATATGGAAATATTATAAA [GTGCAC_negctrl_site700]”, 7.92 ± 0.39; to “AAATGCGCCATGTGTACACATATATATATATATATA [CACACA_site4649]”, 10.3 ± 0.33.
“AATACATATAATACAACACACAAGTAATATAAACCT [CACACA_site3597]”: the “gcPBM binding intensity (ln)” value was found to be 8.87 ± 0.53.
To “CAAGTAGATATTATACGTACATATATATATATATAT [XGTACX_site8349]” belongs 10.2 ± 0.32.
To “TTGGATAAAAAATATGTACACACATATAGATATCTA [CACACA_site8862]” belongs 8.48 ± 0.31; to “TGTATGTTTATTTATCGTACATATATATATATATAT [XGTACX_site7315]”, 10.2 ± 0.18; to “TATTCCTAATTTAAAAGTACATATATATATATATAT [XGTACX_site3008]”, 10.2 ± 0.54.

Source of the values: the supplement of paper PMC11417369.
